About 4,300 (8.3%) of roughly 52,000 compounds were called active. The sample holds actives, similar compounds and a random draw of the others, so the mix is not that of the screen. Values without a mark were called inactive. Cut-off read from the data, not from the text of the source: active = survival mostly below about 52% (no sharp cut-off); inactive = mostly above about 56%.
Each compound was assayed on DeltatarO mutant (assay: growth inhibition of S. aureus wild type versus tarO mutant, primary screen, teichoic acid synthesis inhibitors, RN4220, OD600 (AID 463173)). Conditions: OD600, 18 h, active compounds read low, screened at 18.75 µg/mL (by protocol).
`CCCCn1c(NCc2ccc(N(C)C)cc2)nc2ccccc21` gave a survival of 52%.
`Cc1ccc(S(=O)(=O)c2nc(-c3cccc(Br)c3)oc2N2CCCCCC2)cc1` was tested, and the survival was 45% (active).
`Cc1cccc(NS(=O)(=O)c2ccc3oc(=O)c4ncn(C)c4c3c2)c1C` gave a survival of 109%.
With `CC1CCCN(c2nc3c(-c4ccc(Cl)cc4)nnn3c3ccccc23)C1` (stereo unspecified) the survival was 87%.
In the case of `CN(C(=O)c1cc2nc(-c3ccco3)cc(C(F)(F)F)n2n1)C12CC3CC(CC(C3)C1)C2`, the survival was 110%.
Compound `CC(CCc1ccccc1)NC(=O)CSc1n[nH]c(-c2ccccc2)n1` (stereo unspecified) has a survival of 94%.
For `CCOc1ccc(OCC)c(NS(=O)(=O)c2c(C(=O)N3CCCCCC3)c(C)n(C)c2C)c1`, the survival was 76%.
Compound `COc1cccc(NC(=O)c2nnn(Cc3ccc(OC)c(Br)c3)c2N)c1` has a survival of 57%.
`CCS(=O)(=O)N1CC(=O)N(c2ccc(Cl)cc2)C(C)(C(=O)NC2CCCCCC2)C1` (stereo unspecified) showed a survival of 115%.
Compound `CCOc1ccc(NC(=O)C2CCCN(c3nn4cc(-c5ccc(OC)cc5)nc4s3)C2)cc1` (stereo unspecified) has a survival of 113%.
In the case of `O=C(Nc1ccc(C(=O)OCc2cc(=O)n3c4c(sc3n2)CCCC4)cc1)c1ccccc1`, the survival was 25% (active).
In the case of `CCOC(=O)C1CCN(C(=O)c2ccc3c(c2)sc2nc(-c4ccc(C)cc4)cn23)CC1`, the survival was 98%.
In the case of `COc1cc(NS(=O)(=O)c2cc(Br)cc3c2N(C(=O)C2CC2)CC3)cc(OC)c1`, the survival was 99%.
`CCC(=O)Nc1nnc(C(C)(C)C)s1` was tested, and the survival was 51% (active).
`O=C(c1cc2ccc3cccnc3c2[nH]1)N1CCN(c2ccc(Cl)cc2)CC1` showed a survival of 84%.
For `COC(=O)c1cc(-c2ccc(OC)c(OC)c2)nc2ccccc12`, the survival was 72%.
Work on `CCOc1ccc(-n2c(SCC(=O)Nc3cccc(Cl)c3)nc3c(oc4ccccc43)c2=O)cc1` yielded a survival of 58%.
Compound `COc1ccccc1OCCCn1c(C2CC(=O)N(c3ccccc3Cl)C2)nc2ccccc21` (stereo unspecified) has a survival of 75%.
`CCN(C(=O)c1cc2c(=O)n(CC)c3ccccc3c2s1)c1cccc(C(F)(F)F)c1` gave a survival of 72%.
Compound `COc1cc(Cl)c(C)cc1Nc1nc2ccccc2c2nnc(C)n12` has a survival of 124%.
`O=C(CSc1nc(-c2ccc(F)cc2)[nH]c1-c1ccccc1)NCC1CCCO1` (stereo unspecified) gave a survival of 82%.
In the case of `CC1CCC(Nc2ncnc3onc(-c4ccc(Cl)cc4)c23)CC1` (stereo unspecified), the survival was 47% (active).
For `Cc1ccccc1OCC(=O)Nc1nnc(S(=O)(=O)N2CCCC2)s1`, the survival was 42% (active).
For `CCOC(=O)c1cc2c(=O)n3ccccc3nc2n(CCCOC)c1=NC(=O)c1cc2ccccc2o1`, the survival was 65%.
With `CCCSc1ncc(Cl)c(C(=O)Nc2c(C(=O)Nc3ccc(OC)cc3)oc3ccccc23)n1` the survival was 68%.
Work on `CN1C(=O)C(Cc2ccccc2)NC1=S` (stereo unspecified) yielded a survival of 77%.

Reference: PubChem BioAssay AID463173 (ICCB-Longwood Screening Facility, Harvard Medical School, 2010)
